Results reported in PubChem BioAssay AID504941 (Broad Institute, 2011).
The whole screen tested about 1,200 compounds, of which about 170 (14%) were called active. How the calls were made is not given here. The list is a sample of the results. Potency and affinity values are given separately.

Experiment: twin-arginine translocation blockade, bacterial reporter – cherry-pick, set 2, plate reader, dose response (AID 504941)
Conditions: E. coli Tat transport reporter; series mostly up to 38 µM; activity change, negative = inhibition: at the top concentration

Activity change, negative = inhibition, inactive:
O=C(Nc1ccc(Oc2ccccc2)nc1)C1CCCCN1Cc1ccc(OCCO)cc1 (stereo unspecified) 1.23%
CCOc1ccc(Nc2nc3c(c(=O)[nH]2)CCCC3)cc1 4.88%
COc1ccc(/C=C/C(=O)Nc2ccccc2C(=O)O)cc1OC 1.99%
NS(=O)(=O)c1ccc(CCNC(=O)Cc2ccc(S(=O)(=O)N3CCCC3)s2)cc1 -6%
CC1COc2c(N3CCN(C)CC3)c(F)cc3c(=O)c(C(=O)O)cn1c23 (stereo unspecified) -81.4%
CCn1cc(C(=O)O)c(=O)c2cc(F)c(N3CCN(C)CC3)cc21 -89.3%
O=C(NC(Cc1ccccc1)c1nc2ccccc2[nH]1)c1ccc(Cl)c([N+](=O)[O-])c1 (stereo unspecified) -0.833%
CCOC(=O)c1c(C)[nH]c(C(=O)N(C)Cc2cccc(OC)c2OC)c1C -7.53%
COc1ccccc1NS(=O)(=O)c1cccc(N=C2N=C(N)c3ccccc32)c1 -10.2%
CC(=O)Nc1sc(NC(=O)c2ccccc2)nc1-c1cccs1 -0.47%
Cc1ccc(/C=N/NC(=O)c2ccc(Cn3cc([N+](=O)[O-])cn3)o2)cc1 0.708%
O=C(NCc1cccnc1)C(=O)NCC1OCCN1S(=O)(=O)c1ccc(F)cc1 (stereo unspecified) 4.34%
COc1ccc(C(=O)OC(C)CN2CCN(C)CC2)cc1 (stereo unspecified) 3.65%
Cc1ccc(-n2c(O)c(C=Nc3ccccc3-c3n[nH]c(=S)[nH]c3=O)c3ccccc3c2=O)cc1C 3.74%
Cc1cc(NC(=O)c2ccc([N+](=O)[O-])cc2)n(C)n1 -2.67%
COc1ccc(/C=C(/NC(=O)c2cccc([N+](=O)[O-])c2)C(=O)O)cc1 -2.44%
O=C(NC(=S)NNC(=O)c1ccccc1O)c1ccccc1 -1.95%
COCC(=O)Nc1nnc(Cc2ccc(OC)cc2)s1 11%
CC(Oc1cccnc1[N+](=O)[O-])C(=O)N1CCc2ccccc21 (stereo unspecified) 18.9%
Cc1nc(-c2cccc(S(=O)(=O)N3CCOCC3)c2)cs1 5.67%
CCN(CC)S(=O)(=O)c1cc(NC(=O)c2ccc(-n3cncn3)c([N+](=O)[O-])c2)ccc1C -3.92%
COc1ccc(NC(=O)c2ccccc2[N+](=O)[O-])cc1OC 2.8%
NC(=O)Cn1c(-c2nonc2N)nc2ccccc21 -3.26%
CCCC(=O)Nc1ccc(NC(=O)c2ccccn2)cn1 -2.92%
Cc1onc(-c2c(F)cccc2Cl)c1C(=O)Nc1sc2c(c1C#N)CCC(C(C)(C)C)C2 (stereo unspecified) -4.11%
Cc1onc(-c2ccccc2)c1C(=O)Nc1nc(-c2cc(F)ccc2F)cs1 21.2%
Cc1ccccc1NC(=O)NCCN1C(=O)C2C3C=CC(C3)C2C1=O (stereo unspecified) 9.55%
CCOC(=O)c1ccccc1NC(=S)N1CC(C)CC(C)C1 (stereo unspecified) -10%
CCOC(=O)c1sc(Nc2nc3ccc(OC)cc3s2)cc1C 35.6%
CCCn1c(N)c(C(=O)CSc2nnnn2-c2ccc(O)cc2)c(=O)n(C)c1=O 21.5%
COC(=O)/C(=C/c1ccco1)NC(=O)c1ccccc1 3.77%
O=C1OCCN1C(=O)[C@H]1[C@H](c2ccc(Cl)cc2)C(c2ccccc2)=NN1c1ccccc1 8.19%
COc1cccc(-c2cc(=O)c3cc(NC(C)=O)ccc3[nH]2)c1 37.7%
Cc1c(NC2=NC3(CCCCC3)Cc3ccccc32)c(=O)n(-c2ccccc2)n1C 9%
O=C(Nc1cccc(NC(=O)c2cccnc2)c1)c1ccccc1 17.9%
O=C1CN(S(=O)(=O)c2ccccc2C(F)(F)F)CCN1 9.82%
CCCOc1cccc(C(=O)Nc2ccc(Br)cc2F)c1 -4.33%
COc1ccc(OC)c(NC(=O)c2cccnc2)c1 0.43%
Cc1nn(-c2ccccc2)c(C)c1NC(=O)COC(=O)c1ccc(Cl)c(S(N)(=O)=O)c1 3.3%
CNC(=S)N1CCN(c2c(F)cc3c(=O)c(C(=O)O)cn(C4CC4)c3c2OC)CC1C (stereo unspecified) 395%
COc1cc(C(=O)Oc2cc(C)cc(C)c2)cc(OC)c1OC 36%
Cc1ccc(C2CC(c3ccccc3)n3ncnc3N2)cc1 (stereo unspecified) -27.9%
COc1cc(OC)cc(C(=O)NC2CC(C)(C)NC(C)(C)C2)c1 -3.59%
Cc1ccccc1NC(=O)CCN1CCN(CCO)CC1 8.38%
CN(Cc1cn[nH]c1-c1ccc(-c2ccccc2)cc1)CC1CCOCC1 -2.3%
Cc1ccc(Cn2c(=O)oc3ccccc32)cc1 37.8%
O=C(NCc1cccs1)c1cccnc1C(=O)O -11.6%
COc1cc(/C=C(\C#N)c2nn(CCO)c(N)c2C#N)cc(OC)c1OC -2.58%
CCN(CC(=O)NCc1ccc(F)cc1)CC(=O)Nc1ccc(S(=O)(=O)N2CCCC2)cc1 -0.571%
CC1CCN(C(=O)C2(NC(=O)Nc3cccc(F)c3)CCCCC2)CC1 18.6%
O=C(CSc1nc2ccccc2c(=O)n1CCCN1CCOCC1)Nc1ccc2c(c1)OCO2 -4.12%
Cc1nc(SCc2nc3ccccc3[nH]2)c2oc3ccccc3c2n1 -11.4%
Nc1ccc(C(=O)Nc2nc3ccccc3s2)cc1 2.47%
COCc1cc(C)n(CC(=O)NC(C)c2ccccc2)c(=O)c1C#N (stereo unspecified) 4.42%
COc1ccc(S(=O)(=O)Nc2nc3c(s2)CCCC3)cc1 15.9%
CCCCOCC1CN(c2ccccc2)C(=O)CS1 (stereo unspecified) -12.1%
Cc1ccc(C)c(NC(=O)CCN2CCc3ccccc3C2)c1 10.6%
Cc1ccc(NC(=O)COC(=O)CCC(=O)c2cccs2)c(C)c1 -7.07%
COc1ccc(N(CC(=O)NCc2ccc(Cl)cc2)S(=O)(=O)c2ccccc2[N+](=O)[O-])c(OC)c1 13.4%
Cc1cc(C)nc(SC(C)C(=O)N/N=C/c2cccs2)n1 (stereo unspecified) -3.03%
Cc1ccc(C(=O)c2cnc3ccccc3c2-c2ccccc2)cc1 6.74%
CC1=NCC(C)c2c1[nH]c1ccccc21 (stereo unspecified) 18.7%
Cc1cccc(/C=N/NC(=O)c2cc(C3CC3)nc3ccccc23)n1 0.812%
O=C(NCc1ccccc1)C(=O)NCC1OCCN1S(=O)(=O)c1ccc([N+](=O)[O-])cc1 (stereo unspecified) 2.79%
Cc1noc(C)c1COC(=O)c1cccc(S(=O)(=O)N2CCOCC2)c1 13.1%
C#CCOCCOCCOCCNc1nc(N2CCN(C(=O)Cn3cc(CC(C)O)nn3)CC2)nc(N2CCN(C(=O)[C@H](CCCCN)n3cc(CCCC)nn3)CC2)n1 (stereo partly specified) 13.3%
COc1cccc(-n2c(SCc3ccccn3)nc3c(c2=O)SCC3)c1 38.5%
Cc1ccc2cccc(OCC(=O)N3CCc4ccccc43)c2n1 2.15%
COc1ccc(CCNC(=O)/C=C/c2ccco2)cc1OC 9.53%
COc1ccccc1N1CCN(c2nc(-c3ccccc3)cc(C(F)(F)F)n2)CC1 -1.92%
Cc1ccccc1OCC(=O)Nc1nnc(-c2ccncc2)s1 -14.8%
NC1C2CN(c3nc4c(cc3F)c(=O)c(C(=O)O)cn4-c3ccc(F)cc3F)CC12 (stereo unspecified) -67.3%
CSc1cccc(NC(=O)CN(C)S(=O)(=O)c2cnc[nH]2)c1 -1.69%
O=C(N/C(=C/c1ccccc1)C(=O)N1CCCCC1)c1ccc(Br)o1 12.3%
COc1cccc(NC(=O)c2ccc3c(SCC(=O)O)c4c(nc3c2)CCCC4)c1 9.97%
COc1ccc(OC)c(C(=O)CSc2nnc(-c3cccs3)o2)c1 30.7%
CC(C)OC(=O)c1nn2c(C(F)(F)F)cc(-c3ccco3)nc2c1Cl -0.449%
O=C(Nc1ccc(Br)cc1)C1CC(O)CN1C(=O)Oc1ccccc1 (stereo unspecified) -1.35%
CCOc1ccc(NC(C(=O)Nc2cccc(C(C)=O)c2)c2ccccc2)cc1 (stereo unspecified) 3.76%
O=C(NC1CC1)c1ccc(N2CCCCC2)c([N+](=O)[O-])c1 -2.46%
COc1cc2cc(CN(CCO)S(=O)(=O)c3ccccc3Cl)c(=O)[nH]c2cc1OC -14.1%
